Results on one sequence are retold here after paper PMC7862700, “An all-to-all approach to the identification of sequence-specific readers for epigenetic DNA modifications on cytosine”.

Assay in all cases: DAPPL (digital affinity profiling via proximity ligation, sequencing); 10 mM Tris-HCl pH 7.5, 50 mM NaCl, 1 mM DTT, 4% glycerol, room temperature, 30 min; GST-TFs on glutathione beads, 16-mer random dsDNA library, 0.1% formaldehyde crosslink after washing; high values mean tight binding
For one test, the target named is T1, FLI1 (Homo sapiens, UniProt Q01543 1-452).
T1 sequence: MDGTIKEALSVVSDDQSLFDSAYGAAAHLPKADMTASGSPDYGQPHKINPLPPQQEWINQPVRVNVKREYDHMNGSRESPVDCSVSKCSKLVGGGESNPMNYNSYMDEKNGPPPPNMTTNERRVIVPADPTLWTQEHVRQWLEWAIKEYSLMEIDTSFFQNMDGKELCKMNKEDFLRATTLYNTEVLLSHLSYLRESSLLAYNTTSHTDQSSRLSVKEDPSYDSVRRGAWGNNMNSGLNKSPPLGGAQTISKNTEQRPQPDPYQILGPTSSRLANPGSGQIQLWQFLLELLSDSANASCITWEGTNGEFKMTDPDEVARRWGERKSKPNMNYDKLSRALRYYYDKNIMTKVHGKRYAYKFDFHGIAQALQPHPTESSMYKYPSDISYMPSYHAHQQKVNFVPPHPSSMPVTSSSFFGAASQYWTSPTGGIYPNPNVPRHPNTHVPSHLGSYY
The following applies: protein: recombinant; tags: N-terminal GST; dsDNA, one strand shown. The procedure, abridged:
(§1)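 Pools were built from human transcription factors expressed in yeast as GST fusions, captured on glutathione beads and DNA-barcoded, along with a tag-only sample. Incubation with 200 nmole of a 16-mer random double-stranded DNA library lasted 30 min at room temperature in Tris/NaCl/DTT/glycerol buffer, and was followed by washing, 0.1% formaldehyde crosslinking, proximity ligation, PCR amplification and Illumina NextSeq500 sequencing. Binding signal is the quotient of each hexamer's read frequency for a factor and its frequency for the tag-only sample.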

In a further test the target is T2, ELK1 (Homo sapiens, UniProt P19419 1-428).
T2 sequence: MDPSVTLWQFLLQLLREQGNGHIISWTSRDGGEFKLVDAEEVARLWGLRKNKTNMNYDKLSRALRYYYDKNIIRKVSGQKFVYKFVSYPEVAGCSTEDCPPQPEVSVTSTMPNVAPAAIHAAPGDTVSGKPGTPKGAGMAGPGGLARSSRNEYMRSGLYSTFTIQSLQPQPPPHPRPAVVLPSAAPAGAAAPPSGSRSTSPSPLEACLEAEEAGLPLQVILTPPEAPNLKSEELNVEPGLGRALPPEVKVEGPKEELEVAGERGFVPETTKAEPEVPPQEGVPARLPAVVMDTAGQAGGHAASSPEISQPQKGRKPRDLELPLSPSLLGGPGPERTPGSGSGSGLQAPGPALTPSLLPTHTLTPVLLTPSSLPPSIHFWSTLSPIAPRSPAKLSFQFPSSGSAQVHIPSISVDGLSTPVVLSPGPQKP
The following applies: protein: recombinant; tags: N-terminal GST; dsDNA, one strand shown. In short, it runs like this:
as §1

In the next test the target is T3, GABPA (Homo sapiens, UniProt Q06546 1-454).
T3 sequence: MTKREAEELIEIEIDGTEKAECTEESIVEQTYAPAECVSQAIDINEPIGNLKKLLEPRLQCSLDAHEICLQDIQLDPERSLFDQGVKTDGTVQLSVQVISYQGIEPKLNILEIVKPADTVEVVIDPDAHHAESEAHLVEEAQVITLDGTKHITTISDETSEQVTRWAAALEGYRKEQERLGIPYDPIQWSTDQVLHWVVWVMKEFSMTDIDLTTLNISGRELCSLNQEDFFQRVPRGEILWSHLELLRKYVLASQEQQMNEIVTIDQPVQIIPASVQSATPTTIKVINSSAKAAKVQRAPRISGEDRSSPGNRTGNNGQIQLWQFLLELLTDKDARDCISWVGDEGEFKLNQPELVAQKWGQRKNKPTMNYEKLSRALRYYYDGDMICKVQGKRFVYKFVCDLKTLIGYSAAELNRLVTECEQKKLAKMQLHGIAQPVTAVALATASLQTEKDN
The conditions noted are these: protein: recombinant; tags: N-terminal GST; dsDNA, one strand shown. The procedure, abridged: as §1

The target of another test is T4, ERG (Homo sapiens, UniProt P11308 1-479).
T4 sequence: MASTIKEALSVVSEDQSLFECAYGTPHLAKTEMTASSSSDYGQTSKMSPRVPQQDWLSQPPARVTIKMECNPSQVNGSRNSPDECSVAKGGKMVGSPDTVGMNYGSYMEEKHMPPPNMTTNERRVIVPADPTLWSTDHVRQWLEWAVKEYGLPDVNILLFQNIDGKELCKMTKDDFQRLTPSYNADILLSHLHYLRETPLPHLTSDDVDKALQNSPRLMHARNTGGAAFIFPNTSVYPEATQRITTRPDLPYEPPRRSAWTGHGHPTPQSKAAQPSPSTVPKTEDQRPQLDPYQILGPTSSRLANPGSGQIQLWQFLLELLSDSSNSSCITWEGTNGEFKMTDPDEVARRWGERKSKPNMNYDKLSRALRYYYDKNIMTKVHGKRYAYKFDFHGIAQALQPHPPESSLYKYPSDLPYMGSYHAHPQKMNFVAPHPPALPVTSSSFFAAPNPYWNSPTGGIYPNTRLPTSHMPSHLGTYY
The following applies: protein: recombinant; tags: N-terminal GST; dsDNA, one strand shown. In short, it runs like this:
as §1

In another test the target is ELF1 (Homo sapiens, UniProt P32519 1-619). The conditions noted are these: protein: recombinant; tags: N-terminal GST; dsDNA, one strand shown. The procedure, abridged: as §1
ELF1, sequence (P32519 whole entry): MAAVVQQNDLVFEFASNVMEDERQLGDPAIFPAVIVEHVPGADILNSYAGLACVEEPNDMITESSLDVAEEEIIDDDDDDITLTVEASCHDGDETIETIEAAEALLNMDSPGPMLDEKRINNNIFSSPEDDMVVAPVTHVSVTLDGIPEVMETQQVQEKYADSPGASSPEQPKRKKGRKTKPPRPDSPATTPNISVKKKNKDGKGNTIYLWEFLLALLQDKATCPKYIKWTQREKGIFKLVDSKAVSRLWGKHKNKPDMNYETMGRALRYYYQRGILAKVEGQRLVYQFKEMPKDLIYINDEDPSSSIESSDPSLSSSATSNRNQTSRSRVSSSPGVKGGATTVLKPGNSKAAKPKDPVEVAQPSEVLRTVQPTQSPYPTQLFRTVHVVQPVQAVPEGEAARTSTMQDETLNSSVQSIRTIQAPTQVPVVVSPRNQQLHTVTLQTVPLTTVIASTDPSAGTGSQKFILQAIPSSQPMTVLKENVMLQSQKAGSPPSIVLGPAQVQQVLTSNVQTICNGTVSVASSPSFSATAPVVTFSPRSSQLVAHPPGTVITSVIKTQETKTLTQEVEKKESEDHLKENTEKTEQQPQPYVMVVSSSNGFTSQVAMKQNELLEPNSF
The target in a further test is T5, EHF (Homo sapiens, UniProt Q9NZC4 1-300).
T5 sequence: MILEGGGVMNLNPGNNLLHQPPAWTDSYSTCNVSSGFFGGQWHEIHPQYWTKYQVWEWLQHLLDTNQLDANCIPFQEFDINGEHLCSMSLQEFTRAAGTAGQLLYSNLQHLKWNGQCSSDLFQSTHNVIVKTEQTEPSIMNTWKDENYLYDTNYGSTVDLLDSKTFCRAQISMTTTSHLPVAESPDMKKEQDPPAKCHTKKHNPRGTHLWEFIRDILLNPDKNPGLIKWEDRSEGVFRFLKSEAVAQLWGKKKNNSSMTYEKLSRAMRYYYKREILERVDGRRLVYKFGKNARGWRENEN
The following applies: protein: recombinant; tags: N-terminal GST; dsDNA, one strand shown. In short, it runs like this: as §1

In the next test the target is SPI1 (Homo sapiens, UniProt P17947 1-270). The following applies: protein: recombinant; tags: N-terminal GST; dsDNA, one strand shown. In short, it runs like this:
as §1

For the next test, the target named is SPIB (Homo sapiens, UniProt Q01892 1-262). The following applies: protein: recombinant; tags: N-terminal GST; dsDNA, one strand shown. In short, it runs like this: as §1
SPIB, sequence (Q01892 whole entry): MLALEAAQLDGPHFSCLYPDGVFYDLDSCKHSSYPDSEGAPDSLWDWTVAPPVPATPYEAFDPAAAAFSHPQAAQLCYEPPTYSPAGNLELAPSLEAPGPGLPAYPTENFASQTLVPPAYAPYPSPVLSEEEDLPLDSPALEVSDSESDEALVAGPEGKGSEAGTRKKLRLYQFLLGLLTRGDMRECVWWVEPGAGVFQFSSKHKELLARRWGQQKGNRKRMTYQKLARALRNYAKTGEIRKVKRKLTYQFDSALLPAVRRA
The target in a further test is T6, ELK3 (Homo sapiens, UniProt P41970 1-407).
T6 sequence: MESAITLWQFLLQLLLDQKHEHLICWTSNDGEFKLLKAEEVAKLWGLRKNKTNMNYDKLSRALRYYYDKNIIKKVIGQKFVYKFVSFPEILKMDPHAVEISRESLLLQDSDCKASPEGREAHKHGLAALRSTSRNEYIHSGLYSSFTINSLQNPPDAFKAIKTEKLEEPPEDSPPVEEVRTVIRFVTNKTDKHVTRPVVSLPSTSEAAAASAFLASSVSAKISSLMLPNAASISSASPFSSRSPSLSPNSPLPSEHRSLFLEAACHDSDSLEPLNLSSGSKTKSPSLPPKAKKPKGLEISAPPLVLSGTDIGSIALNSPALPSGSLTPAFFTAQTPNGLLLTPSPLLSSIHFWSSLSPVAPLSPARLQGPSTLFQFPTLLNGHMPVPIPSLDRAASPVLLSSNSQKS
The conditions noted are these: protein: recombinant; tags: N-terminal GST; dsDNA, one strand shown. The procedure, abridged:
as §1

The target of another test is T7, FEV (Homo sapiens, UniProt Q99581 1-238).
T7 sequence: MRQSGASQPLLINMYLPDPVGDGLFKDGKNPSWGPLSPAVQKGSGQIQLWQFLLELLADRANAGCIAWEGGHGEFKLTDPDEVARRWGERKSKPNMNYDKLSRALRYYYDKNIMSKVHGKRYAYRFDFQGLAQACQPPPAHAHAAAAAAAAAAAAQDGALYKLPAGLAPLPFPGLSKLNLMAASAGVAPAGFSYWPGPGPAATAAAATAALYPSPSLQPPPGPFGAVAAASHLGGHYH
The conditions noted are these: protein: recombinant; tags: N-terminal GST; dsDNA, one strand shown. In short, it runs like this:
as §1

The next test addresses ETV5 (Homo sapiens, UniProt P41161 1-510). The conditions noted are these: protein: recombinant; tags: N-terminal GST; dsDNA, one strand shown. The procedure, abridged:
as §1

A further test has as its target HSF1 (Homo sapiens, UniProt Q00613 1-529). The conditions noted are these: protein: recombinant; tags: N-terminal GST; chain copies: 3; dsDNA, one strand shown. The procedure, abridged:
as §1

The target in a further test is T8, SPIC (Homo sapiens, UniProt Q8N5J4 1-248).
T8 sequence: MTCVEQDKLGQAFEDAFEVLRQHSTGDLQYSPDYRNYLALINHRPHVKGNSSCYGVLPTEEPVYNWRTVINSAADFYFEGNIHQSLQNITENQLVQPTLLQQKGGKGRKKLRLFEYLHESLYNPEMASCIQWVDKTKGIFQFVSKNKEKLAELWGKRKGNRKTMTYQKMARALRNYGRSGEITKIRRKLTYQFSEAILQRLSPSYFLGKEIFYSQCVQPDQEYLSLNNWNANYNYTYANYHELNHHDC
The conditions noted are these: protein: recombinant; tags: N-terminal GST; dsDNA, one strand shown. In short, it runs like this:
as §1

For a further test, the target named is ELF4 (Homo sapiens, UniProt Q99607 1-663). The following applies: protein: recombinant; tags: N-terminal GST; dsDNA, one strand shown. The procedure, abridged:
as §1

The target in another test is T9, ELK4 (Homo sapiens, UniProt P28324-2 1-405).
T9 sequence: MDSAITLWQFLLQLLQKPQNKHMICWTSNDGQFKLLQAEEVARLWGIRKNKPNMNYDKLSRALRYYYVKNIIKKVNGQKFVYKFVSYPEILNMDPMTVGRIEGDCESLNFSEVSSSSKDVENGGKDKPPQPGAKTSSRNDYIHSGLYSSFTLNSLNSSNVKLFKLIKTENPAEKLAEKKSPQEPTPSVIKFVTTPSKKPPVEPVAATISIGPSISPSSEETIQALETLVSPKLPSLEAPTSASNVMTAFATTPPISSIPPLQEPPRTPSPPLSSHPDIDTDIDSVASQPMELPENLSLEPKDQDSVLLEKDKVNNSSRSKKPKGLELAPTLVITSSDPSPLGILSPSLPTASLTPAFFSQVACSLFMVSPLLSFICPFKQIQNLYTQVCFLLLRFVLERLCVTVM
The conditions noted are these: protein: recombinant; tags: N-terminal GST; dsDNA, one strand shown. The procedure, abridged:
as §1

Another test deals with T10, ETV2 (Homo sapiens, UniProt O00321 1-342).
T10 sequence: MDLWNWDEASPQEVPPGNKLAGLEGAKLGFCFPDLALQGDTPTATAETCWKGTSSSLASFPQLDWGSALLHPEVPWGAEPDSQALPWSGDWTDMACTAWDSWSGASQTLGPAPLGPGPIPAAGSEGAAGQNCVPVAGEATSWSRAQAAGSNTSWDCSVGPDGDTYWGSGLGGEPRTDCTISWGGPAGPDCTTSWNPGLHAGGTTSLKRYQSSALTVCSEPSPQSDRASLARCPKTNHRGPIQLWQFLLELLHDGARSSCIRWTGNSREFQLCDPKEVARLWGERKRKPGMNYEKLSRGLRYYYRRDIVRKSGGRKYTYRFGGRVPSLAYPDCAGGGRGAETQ
The following applies: protein: recombinant; tags: N-terminal GST; dsDNA, one strand shown. In short, it runs like this: as §1

The target in a further test is T11, ELF3 (Homo sapiens, UniProt P78545 1-371).
T11 sequence: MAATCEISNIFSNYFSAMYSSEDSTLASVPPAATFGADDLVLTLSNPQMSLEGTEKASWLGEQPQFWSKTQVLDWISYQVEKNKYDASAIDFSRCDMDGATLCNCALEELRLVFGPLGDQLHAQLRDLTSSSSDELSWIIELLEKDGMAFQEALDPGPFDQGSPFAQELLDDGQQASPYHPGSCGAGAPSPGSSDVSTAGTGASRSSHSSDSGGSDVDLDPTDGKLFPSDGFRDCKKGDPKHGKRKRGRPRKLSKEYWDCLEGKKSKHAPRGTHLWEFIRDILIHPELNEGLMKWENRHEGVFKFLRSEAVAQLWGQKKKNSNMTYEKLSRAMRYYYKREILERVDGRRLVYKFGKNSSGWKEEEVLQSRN
The conditions noted are these: protein: recombinant; tags: N-terminal GST; dsDNA, one strand shown. The procedure, abridged:
as §1

For the next test, the target named is CRX (Homo sapiens, UniProt O43186 1-299). The following applies: protein: recombinant; tags: N-terminal GST; dsDNA, one strand shown. The procedure, abridged:
as §1

The next test deals with ETV1 (Homo sapiens, UniProt P50549 1-477). The following applies: protein: recombinant; tags: N-terminal GST; dsDNA, one strand shown. In short, it runs like this: as §1
ETV1, sequence (P50549 whole entry): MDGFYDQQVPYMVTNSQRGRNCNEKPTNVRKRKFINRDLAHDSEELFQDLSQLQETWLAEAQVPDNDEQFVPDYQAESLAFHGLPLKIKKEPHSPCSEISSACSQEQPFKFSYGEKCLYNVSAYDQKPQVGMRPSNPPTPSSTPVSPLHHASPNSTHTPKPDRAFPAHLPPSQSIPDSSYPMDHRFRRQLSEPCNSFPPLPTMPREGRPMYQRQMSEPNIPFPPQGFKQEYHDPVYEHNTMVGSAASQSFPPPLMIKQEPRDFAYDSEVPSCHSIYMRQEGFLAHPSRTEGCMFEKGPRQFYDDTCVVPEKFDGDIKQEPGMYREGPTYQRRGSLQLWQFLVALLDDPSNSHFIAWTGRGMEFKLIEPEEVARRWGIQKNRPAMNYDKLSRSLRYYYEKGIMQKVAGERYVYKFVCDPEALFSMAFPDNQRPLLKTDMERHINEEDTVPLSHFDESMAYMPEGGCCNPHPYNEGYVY

CRX, sequence (O43186 whole entry): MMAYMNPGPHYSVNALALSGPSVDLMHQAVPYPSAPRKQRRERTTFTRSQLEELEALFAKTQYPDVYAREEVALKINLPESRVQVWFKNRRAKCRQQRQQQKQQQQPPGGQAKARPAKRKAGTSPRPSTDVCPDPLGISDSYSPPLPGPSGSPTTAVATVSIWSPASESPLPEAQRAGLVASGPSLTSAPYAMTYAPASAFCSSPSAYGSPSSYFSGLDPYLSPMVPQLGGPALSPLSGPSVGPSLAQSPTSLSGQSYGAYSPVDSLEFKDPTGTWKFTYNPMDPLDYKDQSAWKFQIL
ETV5, sequence (P41161 whole entry): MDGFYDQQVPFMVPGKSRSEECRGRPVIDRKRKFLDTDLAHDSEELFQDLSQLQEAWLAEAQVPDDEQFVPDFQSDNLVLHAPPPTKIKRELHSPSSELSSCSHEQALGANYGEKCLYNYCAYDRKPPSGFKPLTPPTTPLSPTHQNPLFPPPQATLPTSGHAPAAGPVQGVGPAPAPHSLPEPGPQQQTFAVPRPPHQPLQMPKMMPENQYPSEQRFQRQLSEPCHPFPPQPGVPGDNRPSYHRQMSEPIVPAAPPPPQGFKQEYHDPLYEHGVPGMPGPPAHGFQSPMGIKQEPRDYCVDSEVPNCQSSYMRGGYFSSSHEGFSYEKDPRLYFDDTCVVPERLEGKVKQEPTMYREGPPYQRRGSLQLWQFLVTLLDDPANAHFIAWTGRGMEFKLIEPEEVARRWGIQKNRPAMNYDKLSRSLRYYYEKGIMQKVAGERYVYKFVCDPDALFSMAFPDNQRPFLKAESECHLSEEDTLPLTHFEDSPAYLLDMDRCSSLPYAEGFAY
ELF4, sequence (Q99607 whole entry): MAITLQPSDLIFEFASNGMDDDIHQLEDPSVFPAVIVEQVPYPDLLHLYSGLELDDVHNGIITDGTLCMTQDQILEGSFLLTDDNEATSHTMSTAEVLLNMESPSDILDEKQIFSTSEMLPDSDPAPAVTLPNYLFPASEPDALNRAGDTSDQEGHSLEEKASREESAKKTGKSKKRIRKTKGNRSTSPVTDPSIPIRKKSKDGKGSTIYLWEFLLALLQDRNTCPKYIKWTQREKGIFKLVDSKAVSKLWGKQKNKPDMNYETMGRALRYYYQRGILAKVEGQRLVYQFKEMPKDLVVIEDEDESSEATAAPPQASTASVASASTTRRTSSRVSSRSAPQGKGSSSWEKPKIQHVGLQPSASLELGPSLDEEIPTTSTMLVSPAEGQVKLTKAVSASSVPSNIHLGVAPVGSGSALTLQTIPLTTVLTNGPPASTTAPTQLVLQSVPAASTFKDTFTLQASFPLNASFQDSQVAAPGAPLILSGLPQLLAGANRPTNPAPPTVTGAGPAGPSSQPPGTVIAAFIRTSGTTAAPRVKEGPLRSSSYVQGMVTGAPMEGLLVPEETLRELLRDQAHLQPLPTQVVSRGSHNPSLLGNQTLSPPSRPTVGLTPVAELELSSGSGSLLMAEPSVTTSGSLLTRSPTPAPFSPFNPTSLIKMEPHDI
HSF1, sequence (Q00613 whole entry): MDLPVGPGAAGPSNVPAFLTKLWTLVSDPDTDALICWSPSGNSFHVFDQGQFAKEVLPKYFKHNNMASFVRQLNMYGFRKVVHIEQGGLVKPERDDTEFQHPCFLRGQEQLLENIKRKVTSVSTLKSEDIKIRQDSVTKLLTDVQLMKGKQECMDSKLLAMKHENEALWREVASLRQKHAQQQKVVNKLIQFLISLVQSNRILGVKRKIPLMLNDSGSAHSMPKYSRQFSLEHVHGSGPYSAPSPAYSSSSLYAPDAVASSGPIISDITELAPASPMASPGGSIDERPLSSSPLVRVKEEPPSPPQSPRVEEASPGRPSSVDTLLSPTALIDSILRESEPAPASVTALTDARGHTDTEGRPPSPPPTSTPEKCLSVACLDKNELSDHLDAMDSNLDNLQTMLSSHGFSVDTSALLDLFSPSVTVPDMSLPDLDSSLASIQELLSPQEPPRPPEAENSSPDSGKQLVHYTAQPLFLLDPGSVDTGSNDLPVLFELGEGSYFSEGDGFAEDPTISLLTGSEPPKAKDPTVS

ACCTCC: the binding signal was 1.38 fold enrichment (6-mer frequency, TF over GST control) in the test with FLI1; 1.42 fold enrichment (6-mer frequency, TF over GST control) with ELK1; 1.43 fold enrichment (6-mer frequency, TF over GST control) with GABPA; 1.36 fold enrichment (6-mer frequency, TF over GST control) with ERG; 1.44 fold enrichment (6-mer frequency, TF over GST control) in the test with ELF1; 1.31 fold enrichment (6-mer frequency, TF over GST control) in the test with EHF. The binding signal was 1.31 fold enrichment (6-mer frequency, TF over GST control) with SPI1; 1.4 fold enrichment (6-mer frequency, TF over GST control) with SPIB; 1.46 fold enrichment (6-mer frequency, TF over GST control) in the test with ELK3; 1.42 fold enrichment (6-mer frequency, TF over GST control) with FEV; 1.43 fold enrichment (6-mer frequency, TF over GST control) in the test with ETV5; 1.11 fold enrichment (6-mer frequency, TF over GST control) with HSF1. Further, the binding signal with SPIC was 1.45 fold enrichment (6-mer frequency, TF over GST control); with ELF4, 1.44 fold enrichment (6-mer frequency, TF over GST control); with ELK4, 1.45 fold enrichment (6-mer frequency, TF over GST control); in the test with ETV2, 1.4 fold enrichment (6-mer frequency, TF over GST control); with ELF3, 1.14 fold enrichment (6-mer frequency, TF over GST control); in the test with CRX it was 1.08 fold enrichment (6-mer frequency, TF over GST control). In addition, in the test with ETV1, the binding signal was 1.4 fold enrichment (6-mer frequency, TF over GST control).
